# Compound activity as filed in PubChem BioAssay.
# CYP2C9 act – CYP2C9 (human) activation | recombinant CYP2C9, luciferin-H conversion, luminescence; hits give high values; factor 1 = untreated enzyme, 0 = blocked | AID 1024 | activation factor at 5 µM | P11712 | actives 1.4% (n = 96,000);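 active = activation factor of 2 or more for CYP2C9 at a 5 µM dose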;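 note: 0 = sulfaphenazole-blocked wells and 1 = vehicle-only wells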
# Target sequence (P11712 whole entry, looked up): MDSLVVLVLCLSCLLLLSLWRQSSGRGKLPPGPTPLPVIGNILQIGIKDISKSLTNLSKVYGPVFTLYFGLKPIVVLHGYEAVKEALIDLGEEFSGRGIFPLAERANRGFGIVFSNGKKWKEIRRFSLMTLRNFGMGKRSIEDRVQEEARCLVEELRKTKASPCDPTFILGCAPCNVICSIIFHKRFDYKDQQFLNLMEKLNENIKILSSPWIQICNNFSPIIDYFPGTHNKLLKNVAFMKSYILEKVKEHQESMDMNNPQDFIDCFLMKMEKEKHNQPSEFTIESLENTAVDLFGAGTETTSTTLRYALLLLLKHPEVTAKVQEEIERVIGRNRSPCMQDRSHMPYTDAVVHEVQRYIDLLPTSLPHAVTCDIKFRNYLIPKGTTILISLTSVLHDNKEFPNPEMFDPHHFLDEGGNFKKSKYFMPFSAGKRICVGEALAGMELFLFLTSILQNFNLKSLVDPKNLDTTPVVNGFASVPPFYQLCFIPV
# CYP2C19 activ – cytochrome P450 2C19 (human) activation; P33261; recombinant CYP2C19, luciferin-H EGE luminescence; hits give high values; 0 = fully inhibited enzyme, 1 = untreated enzyme; activation factor at 5 µM; 96,000 tested, under 10 active;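 active = activation factor of at least 2 at 5 µM in the primary screen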;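 note: 0 = wells with 2.5 mM tranylcypromine and 1 = vehicle-only wells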
# CYP2C19 inhib – blocks human cytochrome P450 2C19; P33261; CYP2C19 Supersomes, luciferin-H EGE luminescence, 30 min; inhibition, % at 5 µM; actives 21% (n = 96,000);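 active = CYP2C19 inhibition above a set limit at 5 µM in the primary screen, cut at about 50% in these data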;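 note: plate controls were negative control wells for no effect and 2.5 mM tranylcypromine positive control for full effect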
# CYP2C9 inh – inhibitors of human CYP2C9; P11712; CYP2C9 Supersomes, luciferin-H conversion, luminescence; inhibition, % at 5 µM; actives 20% (n = 96,000); AID 777;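 active = blocking of liver enzyme CYP2C9 beyond about 50% at 5 µM, limit read from the data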
# * marks the source's active call; other numbers are inactive results. The list is not random: actives were taken first. Their share in the collection is about 31%.
SMILES,CYP2C9 act,CYP2C19 activ,CYP2C19 inhib,CYP2C9 inh
CCSc1nnc(NC(=O)CSc2nc3c(c(=O)n2CC)SC(C)C3)s1 (stereo not given),0.6,1,3,38
CC(=O)c1ccc(OCC(O)CN2CCN(c3ccccn3)CC2)cc1 (stereo not given),0.8,0.7,34,19
CCc1ccc2oc(-c3cc(N=Cc4cccc(OC)c4O)ccc3O)nc2c1,0.7,0.9,8,28
O=C(CCCN1C(=O)c2ccccc2C1=O)NC1CCCCCC1,0.6,0.6,44,39
Cc1ccc(C)c(N2CCN(C(=O)CN(C)S(=O)(=O)c3cnc[nH]3)CC2)c1,0,0.1,92*,100*
CCOC(=O)CNC(=O)CSc1nc(N(C)C)nc(N2CCOCC2)n1,0.8,0.2,84*,22
CCOc1ccc(S(=O)(=O)NCCC2=CCCCC2)c2ccccc12,1,0.1,88*,-1
COc1ccc(NC(=O)CSc2nnc(-c3cccnc3)n2Cc2ccco2)c(OC)c1,0.5,0.6,37,49
COc1ccc(-c2nnc(SC3CCOC3=O)n2C2CCCCC2)cc1OC (stereo not given),0.8,0.8,24,24
COCCCNC(=O)CSC1=Nc2ccccc2C2=NC(CC(=O)NCc3ccccc3)C(=O)N12 (stereo not given),0.8,1,4,22
O=c1c(N2CCCCC2)coc2ccccc12,1.3,0.8,15,-29
Cc1ccc2c(c1)c(CC(=O)Nc1ccc(F)cc1)c(C(=O)O)n2C,0.4,0.8,18,65*
CC(C)CN(CCNC(=O)CC1Oc2ccccc2NC1=O)CC(C)C (stereo not given),1,0.8,17,-4
Cc1onc(-c2c(Cl)cccc2Cl)c1C(=O)N1C=CC(C(F)(F)F)=NCC1,0.7,0.4,59*,33
O=C(NCC1CCS(=O)(=O)C1)Oc1ccccc1 (stereo not given),1.1,0.8,16,-5
O=C(O)[C@H](Cc1ccccc1)N1Cc2ccccc2C1=O,1.1,1.2,-21,-13
O=C(c1ccccc1)C1C(=O)c2ccccc2C1=O,0.8,1,0,20
Cc1ccc(C)c(NS(=O)(=O)c2cc(C(=O)NCc3ccccn3)ccc2Cl)c1,0.6,0.6,36,36
O=S(=O)(Nc1ccc2c(c1)OCCO2)c1cnc[nH]1,0.2,0.9,12,78*
CN(Cc1ccccc1)S(=O)(=O)c1ccc(NC(=S)NC(=O)C2CCCC2)cc1,1,1,2,4
O=C(Nc1ccc2c(c1)OCO2)C(c1ccccc1)N1CCCCC1 (stereo not given),0.4,0.4,58*,60*
COc1cccc(-c2cnc(NCc3cc(Cl)ccc3O)n2C)c1,0,0,99*,98*
CCOC(=O)C(NC(=O)Nc1ccc(F)cc1)(OCC)C(F)(F)F (stereo not given),0.8,0.5,50*,19
Cc1cc(Cl)c(S(=O)(=O)NC2CCCC2)cc1OCC(=O)NC1CCCCC1,0.6,0.5,52*,44
CN(C(=S)NC(=O)c1ccccc1Br)C1CCCCC1,0.9,0.8,24,11
SMILES,CYP2C9 act,CYP2C19 activ,CYP2C19 inhib,CYP2C9 inh
CCOc1nc(-c2ccccc2Cl)ccc1C#N,0.8,0.8,19,23
COC(=O)CSc1nnnn1-c1ccccc1,1,0.4,56*,2
Cc1cc(C(=O)OCC(=O)N2CCN(c3ccccc3)CC2)c2ccccc2n1,2.8*,0.6,39,-175
COc1ccc(OC)c(NC(=O)c2ccc(NC(C)=O)cc2)c1,2.6*,1,-1,-162
Cc1nn(CCc2n[nH]c(=S)n2C2CCCCC2)c(C)c1Br,0.9,0.5,47,10
CC(C)N1C(=S)SC2CS(=O)(=O)C=C21 (stereo not given),1.1,0.9,10,-13
COc1cccc(S(=O)(=O)Nc2ccc(C(=O)NCc3ccco3)cc2)c1,0,0.4,61*,98*
NC(=O)COC(=O)CCCc1nc2ccccc2s1,1.2,0.5,47,-16
Cc1cc(C)c(S(=O)(=O)c2c(C)cccc2C)c(Cl)n1,0.6,0.3,75*,43
COc1ccccc1NC(=O)N(Cc1ccccc1)C1=NCC(C)S1 (stereo not given),0.3,1,3,73*
CCOC(=O)c1ccc(N2CSC3=C(C#N)C(c4cccs4)CC(=O)N3C2)cc1 (stereo not given),0.1,0.1,90*,94*
